An excerpt weighted towards active compounds, which were near 2.4% of everything screened.
Cruzain inh Det: inhibitors of Trypanosoma cruzi cruzain with detergent | actives 0.43% (n = 200,000) | purified cruzain, Z-FR-AMC fluorescence, 0.01% Triton | Potency, µM, for the others: max response, negative = inhibition, actives largely listed as inhibitors | P25779;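 also: plate controls were neutral wells for no effect and buffer without enzyme for full effect; nearly all actives have a fitted effect of over 40% in size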
Target sequence (P25779 123-467 limits assumed): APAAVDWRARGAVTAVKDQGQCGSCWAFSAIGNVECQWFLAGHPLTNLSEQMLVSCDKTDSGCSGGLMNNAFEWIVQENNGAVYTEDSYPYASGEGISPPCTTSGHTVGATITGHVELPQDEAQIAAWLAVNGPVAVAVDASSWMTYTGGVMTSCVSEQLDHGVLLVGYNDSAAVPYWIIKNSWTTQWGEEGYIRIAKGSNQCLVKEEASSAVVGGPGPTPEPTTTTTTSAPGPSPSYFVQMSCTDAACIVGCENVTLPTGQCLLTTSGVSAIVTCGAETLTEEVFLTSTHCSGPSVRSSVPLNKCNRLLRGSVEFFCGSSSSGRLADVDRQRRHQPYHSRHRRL
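15 min RT preincubation of 1.5 nM cruzain with compound, then 2 uM Z-FR-AMC added; kinetic AMC fluorescence, 60 s delta. Triton X-100 0.01%, pH 5.5.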
Cruzain noTriton: blocks cruzain activity in detergent-free assay; purified cruzain, Z-FR-AMC fluorescence, no detergent; Potency, µM, inactives show max response, negative = inhibition, usual class: inhibitors; actives 2.3% (n = 200,000); AID 1476;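 also: plate controls were enzyme without inhibitor for no effect and buffer without enzyme for full effect; nearly all actives have a fitted effect of over 40% in size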
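Detergent-free condition (0.00005% Triton X-100) in acetate buffer pH 5.5 with DTT. 1.5 nM enzyme and compound were pre-mixed 15 min, then 2 uM Z-FR-AMC substrate added; reaction progress from fluorescence change between first and third reads (60 s).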
Starred values were filed as active, the others as inactive; u = inconclusive. Calls follow the shape of the dose curve; as a rule, active = well fitted curve in the direction sought with a large enough effect; inconclusive = small, poorly fitted or top-dose-only effect, or another doubt; inactive = no such curve, though single readings can be large; an effect the other way counts as inactive or inconclusive. Potency is read from the fitted curve at half-maximal effect.

SMILES	Cruzain inh Det	Cruzain noTriton
CCS(=O)(=O)c1ncc(Cl)c(C(=O)N(Cc2ccccc2)c2ccc(OC)cc2)n1	-8.2%	3.2%
Cc1nnc(NC(=O)C2c3ccccc3Oc3ccccc32)s1	-4.6%	8.2%
COc1ccccc1/C=C/C(=O)c1ccc(Cl)cc1	-1.1%	10.6%
COc1ccc(OC)c2sc(NC(=O)c3ccc(Br)s3)nc12	-4.6%	15.8µM*
COc1cccc(Nc2nc(-c3cccc(N4C(=O)c5ccccc5C4=O)c3)cs2)c1	5.9%	7.94µM*
COc1ccc(NC(=O)C2=C(C)Nc3c(C(=O)Nc4ccc(C)cc4)cnn3C2c2cc(OC)ccc2OC)cc1 (stereo not given)	-5.7%	-0.5%
COc1ccc(-c2cnnc(N/N=C/c3ccc(OC)c(OC)c3)n2)cc1	-8.9%	4.9%
COc1ccc2c(c1)C1C=CCC1C(c1cc3c(cc1Br)OCO3)N2 (stereo not given)	-3.9%	25.1µM*
CCOc1ccc(OCC)c(NC(=O)c2cc(-c3cccs3)nc3ccccc23)c1	2.9%	-1.4%
CC[C@H](/C=C/[C@@H](C)[C@H]1CC[C@H]2C3CC=C4C[C@@H](O)CC[C@]4(C)C3CC[C@]12C)C(C)C (stereo not given in full)	-0.3%	-9.3%
Cc1ccc(NC(=O)c2ccc(OC(=O)CCN3C(=O)c4ccccc4C3=O)cc2)cc1	2.5%	u
Cc1ccc(S(=O)(=O)Oc2ccc(/C=C(/NC(=O)c3ccccc3)C(=O)Nc3ccccc3)cc2)cc1	1.5%	12.6µM*
COc1ccc(NC(=O)c2ccccc2NC(=O)CSc2ccc(Cl)cc2)cc1	8.6%	12.6µM*
Cc1ccc(Cl)cc1N1CCN(C(c2cccnc2)c2nnnn2C2CCCCC2)CC1 (stereo not given)	-6.1%	11.3%
Cc1ccccc1Nc1sc(C(=O)c2ccccc2)c(N)c1C(=O)NCc1ccc(Cl)cc1	-2.4%	5.01µM*
CN(C)Cc1ccccc1-c1nc(N(C)C)c2ccccc2n1	-1.9%	3.1%
Fc1cccc(Cl)c1CNCCSc1nnnn1-c1ccccc1	2.5%	12.6µM*
O=c1c2ccccc2nc(SCc2nc(-c3ccccc3)no2)n1-c1ccc(F)cc1	-3.2%	25.1µM*
COC1CC(O[C@H]2/C(C)=C/CC3CC(C[C@]4(CCC(C)C(C5CCCCC5)O4)O3)OC(=O)[C@H]3C=C(C)/C(=N/O)C4OC/C(=C\C=C\[C@@H]2C)[C@@]43O)OC(C)C1O (stereo not given in full)	-1.0%	u
COC(=O)c1ccc(C(NC(=O)c2ccccc2)[C@]2(C)C[C@H]2C2CCCCC2)cc1 (stereo not given in full)	0.9%	-15.4%
Cc1ccc(NC(=O)c2ccc(OC(=O)COc3cccc(Cl)c3)cc2)cc1	-1.8%	12.6µM*
CC(C)(C)c1ccc(C(=O)NCC(=O)OCC(=O)c2ccc3c(c2)-c2ccccc2C3)cc1	-3.8%	25.1µM*
CCc1nnc(NC(=O)CSc2nc(-c3ccccc3)cc(-c3ccc(F)cc3)c2C#N)s1	3.4%	7.94µM*
O=c1c2ccccc2nc(SCc2ccc([N+](=O)[O-])cc2)n1CCCO	-9.9%	u
Cc1cccc(C)c1OCC(=O)N(Cc1ccc(Cl)cc1)CC1CCCO1 (stereo not given)	-7.1%	6.2%
SMILES	Cruzain inh Det	Cruzain noTriton
CCn1c2ccccc2c2cc(NC(=O)c3ccc(Br)o3)ccc21	12.6µM*	106.9%
COc1ccc(NC(=S)N(CCc2c(C)[nH]c3ccc(C)cc23)Cc2ccco2)cc1	-5.1%	u
Cc1cccc(NC(=O)/C(=C\c2ccc([N+](=O)[O-])o2)NC(=O)c2ccc(Cl)cc2)c1	-2.8%	-20.1%
CN(C)C(=O)c1ccc(-c2ccc3ncnc(N4CCOCC4)c3c2)cc1	-0.7%	-17.2%
CSc1cc(-c2ccc(Cl)cc2)n(Cc2ccccc2)c(=O)c1C#N	1.4%	25.1µM*
COc1ccccc1NC(=O)C1=C(C)NC(SCC(=O)c2ccccc2)=C(C#N)C1c1ccco1 (stereo not given)	-3.7%	15.8µM*
Cc1cccc(C2(c3cccc(C)c3)OC(=O)c3ccccc32)c1	-3.2%	-4.5%
O=C(Cn1nnc(-c2cccc(C(F)(F)F)c2)n1)NC(=O)NCc1ccco1	4.9%	15.8µM*
O=C(COC(=O)CNC(=O)c1ccc(Br)o1)Nc1ccc2c(c1)OCCO2	-1.3%	11.1%
CN(C)C(=O)c1ccc(-c2cncnc2NCc2cccnc2)cc1	1.5%	0.6%
Cc1cc(=O)n2[nH]c(NCc3ccc(F)cc3)nc2n1	2.5%	-11.9%
Cc1cccc(C)c1OCC(=O)Nc1c(C(=O)c2ccccc2)oc2ccccc12	0.1%	u
O=C(Cn1c(=O)oc2cc(S(=O)(=O)N3CCCC3)ccc21)NC1CCCc2ccccc21 (stereo not given)	-10.7%	25.1µM*
Cc1ccc(CNC(=O)C(=O)NCC(c2ccco2)S(=O)(=O)c2ccc(C)cc2)cc1 (stereo not given)	-0.6%	19.1%
COc1ccc(-c2cc(C(F)(F)F)nc(SCC(=O)Nc3sc4c(c3C#N)CCC4)n2)cc1	-11.3%	12.6µM*
O=C(CNC(=O)c1cccs1)OCC(=O)c1ccc2ccccc2c1	u	-18.1%
CCc1ccccc1NC(=O)C1CCN(S(=O)(=O)c2ccc3[nH]c(=O)ccc3c2)CC1	0.3%	9.3%
O=C(/C=C/c1ccc(Br)cc1)c1ccc(NC(=O)c2ccco2)cc1	-5.9%	-12.2%
Cc1ccc(C)c(CN2C(=O)c3ccccc3S(=O)(=O)c3ccc(C(=O)N4CCCC4)cc32)c1	-2.0%	u
CC(C)Oc1cccc(C(=O)Nc2ccc3oc(-c4ccccc4)nc3c2)c1	-4.5%	-12.3%

Screens (PubChem BioAssay)
